In article PMC5540273 (PLoS ONE, 2017):

Columns and labels:
Conditions in all cases: concentration: 1 μM,replicates: in singlicate; n = 1
[1] = tested on: T1, RSK4(Kin.Dom.1-N-terminal)
T1 construct: gene RPS6KA6

[2] = tested on: T2, RSK4(Kin.Dom.2-C-terminal)
T2 construct: gene RPS6KA6

[3] = tested on: S6K1
[4] = tested on: SBK1
[5] = tested on: SGK2
[6] = tested on: SGK3
[7] = tested on: SGK
[8] = tested on: SIK2
[9] = tested on: SIK
[10] = tested on: SLK
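Further: KINOMEscan kinase panel screen.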

Row | Structure (SMILES) | %Inh [1] [%] | %Inh [2] [%] | %Inh [3] [%] | %Inh [4] [%] | %Inh [5] [%] | %Inh [6] [%] | %Inh [7] [%] | %Inh [8] [%] | %Inh [9] [%] | %Inh [10] [%]
1 | CN(c1ccc2c(c1)nc(NCc1ccc(F)cc1)n2C)c1ccnc(Nc2ccc(CS(C)(=O)=O)cc2)n1.Cl [GW813244] | 16 | 0 | 11 | 10 | 18 | 0 | 17 | 39 | 0 | 61
2 | C[C@@H](Oc1cc(-n2cnc3ccc(-c4ccncc4)cc32)sc1C(N)=O)c1ccccc1Cl [GSK483724] | 12 | 0 | 0 | 6 | 14 | 0 | 7 | 0 | 11 | 95.5
3 | COC(=O)c1cccc(NC(=O)NC2CCN(c3ccnc(Nc4cc(OC)c(OC)c(OC)c4)n3)C2)c1 (stereo not shown) [GSK1379767] | 0 | 16 | 0 | 6 | 0 | 2 | 0 | 5 | 0 | 28
4 | CC(C)S(=O)(=O)N1CCN(Cc2ccc3c(c2)nc(NC(=O)c2ccsc2)n3C[C@H](O)c2ccccc2)CC1 [GW635815] | 54 | 9 | 13 | 59 | 0 | 3 | 0 | 19 | 0 | 33
5 | C[C@@H](Oc1cc(-n2cnc3cc(-c4cnn(C)c4)ccc32)sc1C(N)=O)c1ccccc1Cl [GSK580432] | 37 | 7 | 0 | 13 | 5 | 0 | 0 | 74 | 65 | 99.7
6 | Nc1nccc(-c2ccc3c(N)n[nH]c3c2)n1 [GSK1034945] | 59 | 24 | 1 | 25 | 4 | 24 | 0 | 0 | 0 | 25
7 | CN(c1cccc(CNc2nc(Nc3ccc4c(c3)CC(=O)N4)ncc2C(F)(F)F)c1)S(C)(=O)=O | 77 | 54 | 42 | 48 | 0 | 2 | 31 | 56 | 25 | 33
8 | CC(C)c1nc(-c2cccc(NS(=O)(=O)c3ccccc3)c2)c(-c2ccnc(Nc3ccc4c(c3)CN(C)CC4)n2)s1 [GSK1649598] | 0 | 46 | 66 | 43 | 35 | 53 | 77 | 87 | 99.6 | 88
9 | CCn1c(-c2nonc2N)nc2cncc(CNC3CCNCC3)c21.Cl [SB-747651] | 10 | 25 | 60 | 25 | 7 | 43 | 0 | 0 | 0 | 9
10 | O=C(Nc1cccc(C(F)(F)F)c1)c1cccc(Oc2ccc3nccn3n2)c1 | 23 | 22 | 2 | 35 | 15 | 14 | 9 | 0 | 0 | 10
11 | CNC(=O)c1ccccc1Nc1nc(Nc2cccc(CS(C)(=O)=O)c2)ncc1C.O=CO [GSK1520489] | 99.6 | 49 | 85 | 90 | 14 | 42 | 71 | 95 | 99.6 | 99.9
12 | O=C(Nc1ccc(Oc2ccc3nc(NC(=O)C4CC4)cn3n2)c(F)c1)c1cccn(-c2ccccc2)c1=O | 0 | 0 | 0 | 0 | 0 | 0 | 0 | 8 | 59 | 0
13 | Cl.Nc1n[nH]c2cc(-c3ccccn3)ccc12 [GSK2189892] | 3 | 0 | 0 | 28 | 0 | 0 | 0 | 0 | 0 | 14
14 | CC(C(=O)NC1CCN(c2ccnc(Nc3ccc(F)cc3)n2)C1)c1ccc(Cl)cc1 (stereo not shown) [GSK1379713] | 0 | 0 | 0 | 7 | 0 | 0 | 0 | 0 | 0 | 17
15 | C[C@@H](Oc1cc(-n2cnc3cc(-c4ccncc4)ccc32)sc1C(N)=O)c1ccccc1Cl [GSK479719] | 25 | 21 | 11 | 19 | 5 | 0 | 0 | 43 | 11 | 99.4
16 | CCN1CCN(CCCC(=O)Nc2n[nH]c3nc(-c4ccc(O)cc4)c(Br)cc23)CC1 [SB-731579] | 20 | 0 | 0 | 10 | 0 | 0 | 0 | 0 | 0 | 78
